The structures appear in SMILES notation. The panel holds about 79,000 compounds, 15% with a hit somewhere; the sample as a whole holds those more often. Unmarked numbers belong to inactive results. Active and inactive are the calls of the source. No stated cut-off is given here; in the data, active means growth inhibition above about 70%; inactive means the rest.

The nature of assay [1]: NCI Yeast Anticancer Drug Screen. Data for the rad50 strain (AID 155).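 Further: 0% = growth of vehicle-only cultures of the same strain.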 To be noted: S. cerevisiae rad50 strain growth inhibition; at 50.0 µM; active compounds read high. In a few lines:
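Cells are treated with compound, grown, and their growth is then scored against vehicle-only cultures of the same repair-deficient yeast strain.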

Assay [2] can be described thus: NCI Yeast Anticancer Drug Screen. Data for the mec2-1 strain (AID 157). To be noted: S. cerevisiae mec2-1 strain, at 50.0 µM, active compounds read high. In a few lines: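 Readout is yeast growth inhibition, normalised to vehicle-treated controls, in the mec2-1 strain exposed to compound.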
Assay [3] in a line: NCI Yeast Anticancer Drug Screen. Data for the sgs1 mgt1 strain (AID 161).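 Further: 0% = growth of cultures given vehicle only.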 As to conditions: S. cerevisiae sgs1 mgt1 strain, at 50.0 µM, active compounds read high. In a few lines:
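Yeast cells carrying a defined DNA-repair defect were exposed to test compounds. Growth inhibition was measured relative to vehicle-treated controls.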

Assay [4] in a line: NCI Yeast Anticancer Drug Screen. Data for the cln2 rad14 strain (AID 165).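 Further: 0% = growth equal to vehicle treated cultures.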 To be noted: S. cerevisiae cln2 rad14 strain, at 50.0 µM, active compounds read high. The essentials: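 Relative to vehicle controls, growth inhibition of compound-treated cln2 rad14 yeast was recorded.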
A short description of assay [5]: NCI Yeast Anticancer Drug Screen. Data for the bub3 strain (AID 167). As to conditions: S. cerevisiae bub3 mutant strain, at 50.0 µM, active compounds read high. The essentials: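 Part of a panel of yeast mutants defective in DNA damage repair or cell cycle regulation. Each strain is grown with compound, and inhibition is calculated relative to solvent-treated cultures.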

Assay [6] is described as follows: NCI Yeast Anticancer Drug Screen. Data for the mlh1 rad18 strain (AID 175). As to conditions: S. cerevisiae mlh1 rad18 strain growth inhibition; at 50.0 µM; active compounds read high. In a few lines:
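Test agents were incubated with a yeast strain of defined genotype (DNA damage repair defect). Inhibition of growth was derived by comparison with vehicle-exposed cultures.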

Turning to `O=C1NC(=S)N/C1=C\c1cccs1`, the growth inhibition in assay [1] was -20.6%; in assay [2] it was -7.25%; in assay [3] it was 15.4%; in assay [4], -19.9%; in assay [5], -7.35%; in assay [6] it was -44.6%.

On to `COc1ccn(C2OC(=O)C(C)(C)C2=O)c(=O)n1` (stereo not given), for which the growth inhibition in assay [1] was -0.4%; in assay [2], -15.4%; in assay [3], 0.55%; in assay [4], -1.2%; in assay [5], -9.4%; in assay [6], -12.6%.

For the compound `N#C/C(=C\c1cccc(Br)c1)c1nc2ccccc2c(=O)[nH]1`, the growth inhibition is 5.75% in assay [1]; 4.4% in assay [2]; 0.2% in assay [3]; 1.55% in assay [4]; -14.4% in assay [5]; -35.4% in assay [6].

Turning to `COc1ccc(/C=C(\C2=NC(=O)CS2)c2nc3ccccc3[nH]2)cc1`, the growth inhibition is -0.35% in assay [1]; -4.2% in assay [2]; -20.1% in assay [3]; -3.9% in assay [4]; -20.4% in assay [5]; -24.9% in assay [6].

As for `CC(=O)OC1CC(OC(C)=O)C(OC(C)=O)CC1OC(C)=O` (stereo not given), the growth inhibition in assay [1] is 7.95%; in assay [2], -5.15%; in assay [3] it was -9.45%; in assay [4] it was -18.2%; in assay [5], 1.05%; in assay [6] it was 12.6%.

For the compound `N#CC1(N(O)C(=O)Nc2ccccc2)CCCCC1`, the growth inhibition in assay [1] was 5.55%; in assay [2] it was -10.3%; in assay [3], -0.4%; in assay [4] it was -7.05%; in assay [5] it was 5.8%; in assay [6], -13.1%.

`Nc1nc(-c2ccc([N+](=O)[O-])cc2)cc(-c2cc(-c3ccc([N+](=O)[O-])cc3)nc(N)n2)n1`: the growth inhibition is 5.05% in assay [1]; 6.7% in assay [2]; -9.8% in assay [3]; 14.7% in assay [4]; -17.4% in assay [5]; 6.6% in assay [6].

As for `O=NC1C2CCC(C2)C1N=O.[Co].[c-]1[c-][c-][cH-][c-]1` (stereo not given), the growth inhibition in assay [1] was 9.4%; in assay [2], 6.45%; in assay [3], 4.7%; in assay [4], 20.4%; in assay [5], 13.6%; in assay [6] it was 27.9%.

Consider `C=C1CCc2occ(C)c2C2C1C1=C(CC(C)C1=O)C1OC12C` (stereo not given), for which the growth inhibition in assay [1] is 14.9%; in assay [2], 11.1%; in assay [3], -2.75%; in assay [4], -22.8%; in assay [5], 12.4%; in assay [6], 10.2%.

Take `CCCCNS(=O)(=O)c1ccccc1`: the growth inhibition was 7.95% in assay [1]; -18.1% in assay [2]; -59.6% in assay [3]; 9.65% in assay [4]; 1.6% in assay [5]; 20.4% in assay [6].

As for `CCOC(=O)C(NC(=O)C(CCCCNP(=O)(OCC)OCC)NC(=O)C(C)NC(C)=O)C(C)C` (stereo not given), the growth inhibition in assay [1] was -10.7%; in assay [2], -10.4%; in assay [3] it was -8.4%; in assay [4] it was -25.6%; in assay [5], -1.35%; in assay [6] it was 3.75%.

Take `Nc1nc2c(-c3ccc([N+](=O)[O-])cc3)nnn2c2cccc(Cl)c12`: the growth inhibition in assay [1] was -9.7%; in assay [2], -15.8%; in assay [3], -18.4%; in assay [4] it was 4.85%; in assay [5] it was -32.5%; in assay [6], -14.7%.

As to `COc1cc2c(cc1C(C)c1ccc(OC(C)C)cc1)OCO2` (stereo not given), the growth inhibition in assay [1] was -4.7%; in assay [2], -9.95%; in assay [3] it was -3.95%; in assay [4], -48.5%; in assay [5], -5.9%; in assay [6] it was -11.5%.

For `N#Cc1[nH]cnc1N`, the growth inhibition in assay [1] was -6.95%; in assay [2], -5.95%; in assay [3], -11.3%; in assay [4], -37.5%; in assay [5] it was 7.15%; in assay [6], 4.3%.

For the compound `CCCCCC1OCC(C)(C)C(C(C)C)O1` (stereo not given), the growth inhibition is -0.2% in assay [1]; -23.9% in assay [2]; -12.7% in assay [3]; 0.95% in assay [4]; -13.6% in assay [5]; 8.55% in assay [6].

Turning to `c1ccc2cc(CNCCCCNCCCNCc3ccc4ccccc4c3)ccc2c1`, the growth inhibition in assay [1] was 63.8%; in assay [2] it was 38.6%; in assay [3], 62.3%; in assay [4] it was 46.2%; in assay [5] it was 85% (active); in assay [6] it was 76.3% (active).

On to `CC1CC(=O)CC(C)C1` (stereo not given), for which the growth inhibition was 1.7% in assay [1]; -0.1% in assay [2]; -10.5% in assay [3]; -27.1% in assay [4]; 19.9% in assay [5]; 16.6% in assay [6].

Take `CC12CS(=O)(=O)CC1O2` (stereo not given): the growth inhibition is 1.65% in assay [1]; 3.25% in assay [2]; 2.2% in assay [3]; 1.9% in assay [4]; 2.2% in assay [5]; -13.4% in assay [6].

For the compound `C=CC(=O)OCc1ccc(OC)cc1`, the growth inhibition in assay [1] was 30.1%; in assay [2], 32.2%; in assay [3] it was 28.9%; in assay [4], 14.2%; in assay [5] it was 5.95%; in assay [6], 29.5%.

For `CCOC(=O)C(N=Cc1ccc([N+](=O)[O-])cc1)C(O)c1ccc([N+](=O)[O-])cc1` (stereo not given), the growth inhibition was 9.55% in assay [1]; 5.15% in assay [2]; 1.8% in assay [3]; 14.9% in assay [4]; 2.2% in assay [5]; 7.75% in assay [6].

The values above are taken from PubChem BioAssay (NCI).
